High-throughput results from PubChem BioAssay.
ADAM17 inh: inhibits human ADAM17. recombinant ADAM17, EDANS/DABCYL FRET peptide cleavage. inhibition, % at 6.95 µM. 370,000 tested, 0.83% active. AID 720648;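 active = inhibition above the mean of compounds lying between control limits plus 3 SD, set per campaign, cut at about 8.5% in these data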
Target sequence (P78536 215-824 limits assumed): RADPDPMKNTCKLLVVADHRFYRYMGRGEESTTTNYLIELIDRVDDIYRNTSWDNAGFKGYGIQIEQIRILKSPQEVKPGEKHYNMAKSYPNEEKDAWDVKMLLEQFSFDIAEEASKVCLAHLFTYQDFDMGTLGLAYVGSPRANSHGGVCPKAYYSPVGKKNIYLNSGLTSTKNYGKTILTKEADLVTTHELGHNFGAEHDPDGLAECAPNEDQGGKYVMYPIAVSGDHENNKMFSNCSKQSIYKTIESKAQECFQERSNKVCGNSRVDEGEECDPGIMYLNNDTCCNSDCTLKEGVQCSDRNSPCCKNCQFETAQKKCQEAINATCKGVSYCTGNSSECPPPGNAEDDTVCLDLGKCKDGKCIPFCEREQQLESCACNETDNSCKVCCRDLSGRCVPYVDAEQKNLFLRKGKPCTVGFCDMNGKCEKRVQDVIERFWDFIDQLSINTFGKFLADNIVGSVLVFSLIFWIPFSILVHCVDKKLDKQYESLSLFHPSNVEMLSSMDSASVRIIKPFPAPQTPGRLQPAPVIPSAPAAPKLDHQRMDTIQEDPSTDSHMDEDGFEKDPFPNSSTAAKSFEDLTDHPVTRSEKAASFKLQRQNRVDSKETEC
ADAM10 inh: inhibits human ADAM10. O14672. recombinant ADAM10, EDANS/DABCYL FRET peptide cleavage, 3 h. inhibition, % at 7 µM. 370,000 tested, 0.62% active. AID 720582;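 active = inhibition above a per-campaign cutoff equal to the mean of compounds falling between control-based bounds plus 3 SD, cut at about 20% in these data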
sPLA2-III inh: Blocks human group III sPLA2 activity | QFRET BODIPY PC-A2 liposome hydrolysis, fluorescence | inhibition, % at 12.2 µM | 370,000 tested, 0.56% active;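 active = inhibition above mean plus 3 SD of compounds lying within the high and low control bounds, cut at about 19% in these data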
FAS TE block: inhibitors of human fatty acid synthase thioesterase domain | P49327 | recombinant FAS-TE, OMFH fluorogenic substrate, fluorescence endpoint | inhibition, % at 15 µM | 360,000 tested, 0.67% active;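 active = compounds whose normalised, plate-corrected inhibition of enzyme fluorescence in the single-dose primary screen is 50% or more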
GRIN3A LBD mod: NR3A (human) ligand-binding domain modulation; NR3A LBD differential scanning fluorimetry, Tm shift; 0% = protein alone, 100% = glycine-bound protein; Tm shift relative to glycine control, % at 25 µM; 340,000 tested, 2.5% active; AID 1259313;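 active = melting temperature shift of at least 10% of the positive control shift, at one fixed dose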
ADAM10 confirm: human ADAM10 inhibition, confirmation; shares compounds with ADAM10 inh; ADAM10 QFRET peptide cleavage, EDANS fluorescence; inhibition, % at 6.95 µM; 2,100 tested, 1% active;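 active = inhibition above about 20% chosen separately for each screening run, limit read from the data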
ADAM17 counter: counter-screen for ADAM10 exosite inhibitors: inhibitors of human ADAM17; ADAM17 QFRET peptide cleavage, EDANS fluorescence; inhibition, % at 6.95 µM; AID 743214; shares compounds with ADAM10 inh; 2,100 tested, 0.5% active;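 active = mean triplicate inhibition above the solvent-only control wells' mean plus 3 SD, cut at about 12% in these data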
ADAM10 ctr: inhibits human ADAM10 in ADAM17 exosite counter-screen | shares compounds with ADAM17 inh | recombinant ADAM10, EDANS/DABCYL FRET peptide cleavage, 3 h | inhibition, % at 6.95 µM | 2,900 tested, 47% active;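 active = mean inhibition over the triplicate runs exceeds the activity threshold set in the earlier primary screen, cut at about 20% in these data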
ADAM17 confirm: human ADAM17 inhibition, confirmation | AID 743257 | shares compounds with ADAM17 inh | 2,900 tested, 65% active | recombinant ADAM17, EDANS/DABCYL QFRET peptide cleavage | inhibition, % at 6.95 µM;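 active = mean inhibition across replicates above the hit cutoff set in the primary screen, cut at about 8.5% in these data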
Numbers stand for hits; i = inactive; nt = not tested or not shown. Most compounds without a hit are left out; they make up all but 4.3% or so of the library.

SMILES | ADAM17 inh | ADAM10 inh | sPLA2-III inh | FAS TE block | GRIN3A LBD mod | ADAM10 confirm | ADAM17 counter | ADAM10 ctr | ADAM17 confirm
Cc1ccc(S(=O)(=O)N2CCCc3nc(-c4ccc(F)cc4)ccc32)cc1 | i | i | i | nt | nt | nt | nt | nt | nt
COCCCN1C(=O)[C@H](CC(=O)NCc2ccc(OC)c(OC)c2)[C@]2(C(=O)OC)CCCCC=C12 | i | i | i | nt | nt | nt | nt | nt | nt
Cc1[nH]c2ccccc2c1C(=O)c1c(N)[nH]c(C(=O)c2ccccc2)c1-c1ccc(Cl)cc1 | i | 21 | i | nt | nt | i | i | nt | nt
COc1cccc(NC(=S)NC(Cc2ccccc2)c2ccccc2)c1 (configuration not stated) | i | 20.5 | i | i | nt | i | i | nt | nt
CCOC(=O)[C@H]1[C@H]2COc3ccc(Br)cc3[C@@H]2N2C(=O)c3cc(Br)ccc3NC(=O)[C@@]12C | 11 | 20 | i | i | i | i | i | i | 11
COc1ccc(NC(=O)c2ccc(F)cc2)cc1S(=O)(=O)Nc1cc(C)ccc1Br | i | 22.6 | i | i | 20.9 | i | i | nt | nt
CCCCc1ccc(NC(=O)CN(C)CC(=O)Nc2ccccc2Cl)cc1 | 16 | 34 | i | i | i | i | i | 20 | 9.6
C=CCN1C(C(=O)OC)CN(Cc2cn(Cc3ccc(Cl)cc3)nn2)CCS1(=O)=O (configuration not stated) | i | i | i | nt | nt | nt | nt | nt | nt
O=C(Nc1ccc(Cl)c(Cl)c1)OCCNC(=O)c1cccc(Cl)c1 | 9.0 | 28.1 | i | i | 13.4 | i | i | 28.2 | 15.7
COc1ccc(NC(=O)c2cc(-c3cc(C)cc(F)c3)n[nH]2)cc1OC | i | 26.3 | i | i | nt | i | i | nt | nt
CCN(CC(=O)Nc1cccc(OC)c1)CC(=O)Nc1ccc(Br)c(C)c1 | 11.8 | 22.6 | i | i | i | i | i | 44.8 | 16.1
O=C(C(=O)N1CCC(CNS(=O)(=O)c2ccc(OC(F)(F)F)cc2)CC1)c1cc2ccccc2o1 | i | i | i | nt | nt | nt | nt | nt | nt
CCOC(=O)[C@]12CCCC=C1N(CCCOC)C(=O)[C@@H]2CC(=O)NCC1CCCCC1 | i | i | i | nt | nt | nt | nt | nt | nt
O=S(=O)(Nc1ccc(C(O)(C(F)(F)F)C(F)(F)F)cc1)c1cccc2cccnc12 | 10.3 | 27.0 | i | i | nt | i | i | 20.2 | 13.7
CCNC(=S)N=Nc1c(O)[nH]c2ccc([N+](=O)[O-])cc12 | i | i | i | i | i | nt | nt | nt | nt
CNC(=O)c1cc(Oc2ccc(NC(=O)Nc3ccc(Cl)c(C(F)(F)F)c3)cc2)ccn1 | 15.7 | 24.8 | i | i | 11.5 | i | i | 35.4 | 20.4
O=C(Nc1cccc(S(=O)(=O)Nc2ccc(Cl)cc2)c1)c1cc2c(s1)CCCC2 | 15.4 | 26.6 | i | i | 32.2 | i | i | 45.3 | 27.1
CC(=O)Nc1ccc(C(=O)N/N=C/c2ccc(F)cc2)cc1 | i | i | i | i | i | nt | nt | nt | nt
NS(=O)(=O)c1ccc(NCc2cc(Cl)ccc2OCc2ccccc2F)cc1 | 14 | 31 | i | i | i | i | i | 47 | 21
Cc1cccc(NC(=O)c2nc[nH]c2C(=O)N[C@H](C)c2ccccc2)c1 | i | 22.7 | i | i | i | i | i | nt | nt
CCCC[C@H]1C2CC(OC(=O)Nc3ccc(C#N)cc3)C(C2)[C@H]2CCCCN21 (some centres not stated) | i | i | i | nt | nt | nt | nt | nt | nt
CC(=O)Nc1ccc(C(=O)Nc2cc(C(F)(F)F)ccc2-n2cnc3ccccc32)cc1 | i | i | i | i | i | nt | nt | nt | nt
O=C(NNC(=O)c1cc(-c2cccc(Br)c2)nc2ccccc12)c1csc(N2CCOCC2)n1 | i | 21.9 | i | i | i | i | i | nt | nt
Cc1noc(C)c1NC(=O)N(C)C[C@H]1Oc2c(NC(=O)NC(C)C)cccc2C(=O)N([C@H](C)CO)C[C@@H]1C | i | i | i | i | i | nt | nt | nt | nt
CC(C)NC(=O)Nc1ccc2c(c1)C(=O)N([C@H](C)CO)C[C@H](C)[C@@H](CN(C)C(=O)Nc1ccc(C(F)(F)F)cc1)O2 | i | i | i | i | i | nt | nt | nt | nt
SMILES | ADAM17 inh | ADAM10 inh | sPLA2-III inh | FAS TE block | GRIN3A LBD mod | ADAM10 confirm | ADAM17 counter | ADAM10 ctr | ADAM17 confirm
CCCCNC(=O)C[C@@H]1C(=O)N(Cc2ccc(OC)cc2)/C2=C/CCCCC[C@@]21C(=O)OCC | i | i | i | nt | nt | nt | nt | nt | nt
CCCCCCCCN1C(=O)[C@H](CC(=O)NCc2ccc(OC)c(OC)c2)C[C@@]2(C(=O)OCC)CCCC=C12 | 12.8 | 30.9 | i | i | nt | i | i | 41.0 | 22.1
COC(=O)c1ccc(N2CCC(c3cc(-c4ccc(OC)cc4)n[nH]3)CC2)c([N+](=O)[O-])c1 | 11.7 | 28.6 | i | i | i | i | i | 34.7 | 18.5
O=C(NC(Cc1c[nH]c2ccccc12)C(=O)Nc1ccc(OC(F)(F)F)cc1)c1cccs1 (configuration not stated) | 12 | 25 | i | i | 33 | i | i | 59 | 30
CC1(Cc2ccc(C(F)(F)F)o2)C(=O)Nc2ccc(-c3cccc(C(F)(F)F)c3)cc21 (configuration not stated) | 16.7 | 28.5 | i | i | nt | i | i | 32.4 | 20.6
CCn1c(CNc2nc(-c3ccccc3)cs2)nnc1SCC(=O)NCc1ccccc1 | 10.7 | 20.3 | i | i | i | i | i | i | 12.7
Cc1ccc2c(c1)-c1c(cnn1CC(=O)NCCc1ccc(O)cc1)CO2 | i | i | i | nt | nt | nt | nt | nt | nt
CN1CCCN(S(=O)(=O)c2ccc3c(c2)CCC(=O)N3)CC1 | i | i | i | nt | nt | nt | nt | nt | nt
Cc1cc(C)cc(N(CC(=O)NC2CCC(C)CC2)S(=O)(=O)c2ccccc2)c1 (configuration not stated) | i | i | i | nt | nt | nt | nt | nt | nt
Cc1ccc(Nc2nc(N)nc(CSc3nc4ccccc4s3)n2)cc1 | 12.9 | 28.9 | i | i | 17.0 | i | i | 42.8 | 25.2
O=C(Cn1c(=O)c2cccn2c2cccnc21)NCCCN1CCN(c2ccccc2)CC1 | i | i | i | nt | nt | nt | nt | nt | nt
O=C(N/C(=C/c1ccccc1)C(=O)N1CCCCC1)c1ccccc1 | i | i | i | i | i | nt | nt | nt | nt
